Experimental data: PubChem BioAssay AID1508600 (Functional Genomics Laboratory (NCATS/FGL), 2020)
The whole screen tested about 53,000 sequences, of which about 3,700 (7%) were called active.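 Rule for the calls: active = gene knockdowns whose robust z-score for IL-1 alpha signal is at least 2 or at most -2, so actives lie on both sides; inactive = the rest.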 The sample as a whole holds a higher share of actives than the screen did.

Assay: Components of the Cytosolic LPS Sensing Pathway: Gene Identification via Genome-wide siRNA Screen;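 note: robust z of the log signal after scaling to non-targeting control siRNA wells of the plate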
Conditions: RAW264.7 macrophages, IL-1a HTRF, actives lie on both sides, screened at 100 nM (by protocol), cells primed 5 h with Pam3CSK4 first
Summary of the method: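 Knockdown: 100 nM siRNA, 48h, RAW264.7. Stimulation: Pam3CSK4 5 h, then LipidA via TransIT-TKO 24 h. Output: supernatant IL-1a HTRF, negative-control-normalized, log robust z-score; viability by CellTiter-Glo.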
With CCUCAUUCAAGAAACCUCATT against Comtd1 the z-score was -1.13 (inactive). For GCCAUUAACUAUGGGACCUTT against Lck, the z-score was -0.0729 (inactive). For AACCAUUCAGGAGAAAGCCTT against Lce1a1, the z-score was -3.05 (active). For GGAGAUGAACAAGGACCUATT against Apoa1, the z-score was 0.717 (inactive). With CCGUCUUUGUGCUAUGCUGTT against Sstr4 the z-score was 1.56 (inactive). With CGAUCGGCGACCUUUUAGATT against Irak3 the z-score was -0.527 (inactive). In the case of GGCAGAAUAUACUUGCCCUTT against Uevld, the z-score is reported as -0.156 (inactive). In the case of CCGUUUUGAACCAUAAAAATT against Zfp7, the z-score is reported as -0.873 (inactive). For GGAAAGCAGACAUCGACCUTT against Rps18, the z-score was -0.848 (inactive). With GCACAUAUCACGCUACCUGTT against Lrrc75b the z-score was -0.0605 (inactive). For GGUACUGGCAUGGUGACAATT against Mmp11, the z-score was -2.52 (active). In the case of GGAAGUCUAGGUAAAAAAGTT against Samsn1, the z-score is reported as -0.994 (inactive). In the case of CCCUUAUUGAUUCUUCAAGTT against Ngp, the z-score is reported as 0.342 (inactive). With CCUACAACAGAUGUGCAGCTT against Fam222b the z-score was -1.82 (inactive). In the case of GGUAGCAUUAUUUGUCCUATT against Pcdh15, the z-score is reported as 0.675 (inactive). In the case of CGUGCCAAUUGAAAAAAACTT against Prkn, the z-score is reported as 1.23 (inactive). For GGUCAAAACAAAAGGAGGGTT against Ncf4, the z-score was 0.498 (inactive). With GCCUUGUUACAAAUAGUCGTT against Tcf12 the z-score was 0.266 (inactive). In the case of GUCCUGAAAAUGCUAUUCUTT against Olfr68, the z-score is reported as 0.281 (inactive). For GGUUAAAAGCCAUGUGUAATT against Pggt1b, the z-score was -0.151 (inactive). For CCAUCCAGCUUUCAUUAAATT against Nckap1l, the z-score was 0.508 (inactive). For GGAAAUGCUCCUCUAGGAUTT against Ppcs, the z-score was 0.039 (inactive). In the case of GCGAAUUCGUGAGAAGAGCTT against Ripk4, the z-score is reported as -0.884 (inactive). In the case of CCUGUAGGAGUGACUUCCUTT against Crbn, the z-score is reported as 0.223 (inactive). In the case of GGAAAUUGUCUUUGGCUUUTT against Otop1, the z-score is reported as -0.0923 (inactive). With GGUCGAAAUGAUCUCCAACTT against Poli the z-score was -0.687 (inactive). For GGCAGCCUGAACAUCAAUGTT against S100a13, the z-score was 1.47 (inactive). In the case of CCAUGUGUCAAACUACCGGTT against Rbmx2, the z-score is reported as 7.02 (active). For GGCAUUUCAUGUAGCUAAATT against Spata18, the z-score was 2.04 (active). For GGACUUUGUAACUAAUACCTT against Slco2b1, the z-score was 0.914 (inactive). For GGCAGCUGCUGACUUGAUGTT against Gng2, the z-score was 0.133 (inactive). With GGAAACAGGAAACAAUCUATT against Ccdc69 the z-score was 0.609 (inactive). In the case of GGUUUUCAGUACAUCCUGGTT against Cryba4, the z-score is reported as 0.183 (inactive). For GGCAUUGAGAAGUUUGAAGTT against Fmo9, the z-score was -1.07 (inactive). For GGAUGUACGGAAGCGAUUCTT against Gmpr2, the z-score was 0.404 (inactive). In the case of GGAAGAGAAGAAGGAACUUTT against Ada, the z-score is reported as -1.51 (inactive). With CGAUUUCCCAAGUUAUUACTT against Nxf1 the z-score was -2.26 (active). With GGCUAAGACCAAAACUUUATT against Cyp4f13 the z-score was 0.772 (inactive). With GCCUUUGUGUUACAAUAUGTT against Fermt2 the z-score was 0.487 (inactive). With GCUAGCAAGUGAGAUGGAGTT against Mbd3l1 the z-score was 1.58 (inactive). In the case of CCUGGACAUAACCAAUGUATT against Glrp1, the z-score is reported as 1.5 (inactive). In the case of GCAGGUCUAAUAAUGGUCATT against Syt12, the z-score is reported as -0.536 (inactive). For GGAGAAAAGAGGCUUCCAGTT against Lad1, the z-score was 0.754 (inactive). With GGGUUUGAGUGCUGUGAAGTT against Ap4s1 the z-score was -2.66 (active). For GGAGGAGCGUACUAUUUAATT against Slc12a2, the z-score was 3.34 (active). With GGAGCAAAAUUCACAGUCUTT against Bcl7a the z-score was -0.25 (inactive). In the case of GGUUUGAGGUAACACUAGATT against Vps39, the z-score is reported as -0.125 (inactive). With GGAACCAAUCUGUCUCUCCTT against Cbfb the z-score was -2.07 (active). For GGAACACAAAAGCAAAGAUTT against Prpf38b, the z-score was 2.2 (active). With CCCUAAGACGAAGGAAAUGTT against Pdrg1 the z-score was -0.844 (inactive). For GGGAGAUGAUUAGUUCAUUTT against Mad1l1, the z-score was 0.654 (inactive). With CCGACAAACGCAAGGUGAUTT against Rtl8c the z-score was -0.382 (inactive). With GGUCUUCAACCCUGUUUGGTT against Gpsm3 the z-score was 0.329 (inactive). In the case of GCUGGAAGAUAGUGCUUUUTT against Itpr1, the z-score is reported as 5.23 (active). In the case of CGAGAAUAUUCGCCCAACCTT against Erbb3, the z-score is reported as 0.682 (inactive). For GGGUUUCUAUGAAGAGAUCTT against Fhod1, the z-score was -0.624 (inactive). With GGGUAAUGGGCCAGUAUCATT against Fam229b the z-score was -2.92 (active). With GCAUCUCUUACUAAGAUUATT against Anxa4 the z-score was -0.433 (inactive). For GGCCAAAGCCAGAAUCUCATT against Zfp281, the z-score was 3.07 (active). For CCUACAACGAACGGGAGAATT against Dpm1, the z-score was 0.408 (inactive). For CCAAGAUAGUCCCUAUCCCTT against Scamp3, the z-score was 0.346 (inactive). With GGAAUCCUCGGCAGAUAAATT against Rpl24 the z-score was 2.31 (active). For GCAGAUCGUGCGGAUCUUGTT against Bcdin3d, the z-score was 2.1 (active). For GGUUCUUCCCACAGAAGACTT against Pggt1b, the z-score was 0.176 (inactive). With GGGCUAUUAAAUGAUUUCATT against Pax1 the z-score was 5 (active). With GGAGGAAAGACGAAUCAACTT against Clcn7 the z-score was 1.44 (inactive). In the case of CCUCAUUUCCAAACUCAAATT against Fbxw13, the z-score is reported as -0.491 (inactive). For GCUAACUUAGAUAUCCAGGTT against Abtb2, the z-score was 0.125 (inactive). In the case of GGUGUUGUGGAAUAUUUAATT against Cnot6l, the z-score is reported as 1.23 (inactive). In the case of CGGCAAGAUGUCUACUAACTT against Wdtc1, the z-score is reported as 0.655 (inactive).
